The record followed here is PubChem BioAssay AID624351 (Southern Research Specialized Biocontainment Screening …, 2012).

The structures appear in SMILES notation. The whole screen tested about 2,400 compounds, of which about 1,400 (58%) were called active.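 The calls were made as follows: active = inhibition of 30% or more at any tested dose; inconclusive = primary hits over the limit that were never retested; inactive = the rest.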 The set was probably picked from earlier hits. The list shows a part of the results.

The assay can be described thus: coupled detection enzyme interference, dose response, artefact control for MgcRacGAP inhibitor project, biochemical, coupled enzyme counter-screen (AID 624351).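 Also: signal is the ADP detection kit reading of free GDP without any GAP enzyme.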 The settings on record: ADP Hunter coupled enzyme counter-screen, fluorescence, no MgcRacGAP; series mostly up to 80 µM. Background: Counterscreens check selectivity or assay interference.
As a reminder, the IC50 is the concentration that gives 50% inhibition. Consider `Clc1cc(Cl)c(OCCCCn2cncn2)c(Cl)c1`, for which the IC50 entry is “inactive”.

In the case of `COCCNCCOCCOc1ccc(Cl)c(C)c1`, the IC50 entry is “inactive”.

Turning to `CCOC(=O)c1[nH]c2ccc(C)cc2c1N`, the IC50 was 27.2 µM (active).

On to `CC(=O)Nc1ccc(OC(=O)c2cc3ccccc3oc2=O)cc1`, for which the IC50 result is “inactive”.

Take `O=C(CCl)NCCN1C(=O)S/C(=C\c2cccnc2)C1=O`: the IC50 entry is “inactive”.

Regarding `O=C(O)c1ccc(N/N=C/c2c[nH]c3ccccc23)cc1`, the IC50 is 47.5 µM (active).

`COc1cc(/C=N/NC(=O)CCN2CCN(C(c3ccccc3)c3ccccc3)CC2)ccc1O`: the IC50 was 53.4 µM (active).

Consider `O=[N+]([O-])c1cccc(CN2CCN(Cc3ccco3)CC2)c1`, for which the IC50 entry was “inactive”.

Turning to `O=c1[nH]c(/C=C\c2ccc(O)cc2)nc(O)c1[N+](=O)[O-]`, the IC50 is 43.4 µM (active).

For `COc1cc(/C=N/Nc2nc3ccccc3[nH]2)ccc1O`, the IC50 was 17.9 µM (active).

On to `CC1=CC(c2ccccc2)NC(=S)N1` (configuration not stated), for which the IC50 result was “inactive”.

Consider `O=C1C(Cl)=C(NCCc2ccccc2)C(=O)c2ccccc21`, for which the IC50 result is “inactive”.

As to `Cc1cccc(CN2CCN(Cc3ccco3)CC2)c1`, the IC50 result is “inactive”.

With `N#C/C(=C/c1ccc(N2CCOCC2)o1)c1nc2ccccc2[nH]1`, the IC50 is 38.6 µM (active).

As to `COc1cc(OC)c(CN2CCCN(C)CC2)cc1Br`, the IC50 entry was “inactive”.

For the compound `Cc1ccc(/C=N/n2c(-c3cccnc3)n[nH]c2=S)s1`, the 50% inhibitory concentration (IC50) is 43.8 µM (active).

With `O=[N+]([O-])c1cccc(S(=O)(=O)N/N=C/c2ccc(O)cc2)c1`, the IC50 was 45.2 µM (active).

On to `CS(=O)(=O)C1=NSC2=NC(=O)/C(=C\c3ccc(OC(=O)c4ccco4)c(Br)c3)C(=N)N21`, for which the IC50 result was “inactive”.

For `CN=c1scc(C)n1/N=C/c1ccc(O)cc1O`, the half-inhibitory concentration (IC50) is 10.1 µM (active).

Regarding `O=C(O)CCCN1C(=O)/C(=C\c2ccco2)SC1=S`, the IC50 result was “inactive”.

On to `O=C(CNCc1ccc(Cl)cc1)Nc1ccc2c(c1)OCCO2`, for which the IC50 entry is “inactive”.

With `O=C(Nc1ccccc1)c1cccc(-c2nnc(-c3ccccc3)o2)c1`, the IC50 entry is “inactive”.

Regarding `C=CCOc1ccc(C=NNc2ccc(S(=O)(=O)Nc3ccccc3C(=O)O)cc2[N+](=O)[O-])cc1OC`, the IC50 entry was “inactive”.

On to `O=C1/C(=C\c2ccc(O)cc2)SC(=S)N1/N=C/c1ccc(O)cc1`, for which the IC50 was 72.7 µM (active).

Consider `O=C(CNC(=O)c1cccs1)N/N=C/c1ccc(O)cc1O`, for which the IC50 is 60.5 µM (active).

Consider `COc1ccc(NC(=O)CNCc2cccs2)c(OC)c1`, for which the IC50 entry is “inactive”.

Consider `COc1cc(/C=N/NC(=O)c2ccoc2C)ccc1O`, for which the IC50 was 32.2 µM (active).

`Oc1ccc(-c2csc(Nc3ccccn3)n2)cc1`: the IC50 is 79.7 µM (active).

For the compound `CCN(CC)c1ccc(/C=N\NC(N)=O)cc1`, the IC50 is 53.8 µM (active).

As to `COc1ccc(NCC(O)COc2ccc(C(C)(C)C)cc2)cc1` (configuration not stated), the IC50 result was “inactive”.

For the compound `O=C(Nc1ccc(N2CCCCCC2)cc1)c1ccc[nH]1`, the IC50 is 38.8 µM (active).

As to `Oc1ccc(-c2csc(NCc3ccco3)n2)cc1`, the IC50 was 24 µM (active).

`COc1ccc(/C=N/NC(=O)c2cccc(S(=O)(=O)N3CCCC3)c2)cc1O`: the IC50 is 55.4 µM (active).

In the case of `COc1ccc(CN2CCN(C(=O)CC(C)C)CC2)cc1OC`, the IC50 entry was “inactive”.

`O=C(CSc1nnc(C2CC2)n1C1CC1)N1CCN(c2ccc(O)cc2)CC1`: the IC50 is 45.6 µM (active).

With `CCOc1cc(/C=N/Nc2nc(=O)[nH]nc2C)ccc1O`, the IC50 is 43.9 µM (active).

On to `CSc1ccc(/C=N/Nc2cccc(C(=O)O)c2)cc1`, for which the IC50 result is “inactive”.

As for `Cc1ccc(S(=O)(=O)N2CCOCC2)cc1NC(=O)CNCc1cccnc1`, the IC50 entry was “inactive”.

Regarding `COc1cc(/C=N/NC(=O)c2ccccc2NS(=O)(=O)c2cccs2)ccc1O`, the IC50 is 79 µM (active).

Take `O=C(c1ccccc1)c1coc2ccc(O)c(Cl)c12`: the IC50 is 77.5 µM (active).

Regarding `Cc1ccc(-c2n[nH]c(=S)n2/N=C/c2ccc(C(=O)O)cc2)cc1`, the IC50 was 69.7 µM (active).

On to `c1cc(CN2CCN(C3CCCCCC3)CC2)ccn1`, for which the IC50 result was “inactive”.
